Molecular target: LSG1
Test: pooled miR-30 sensor sort-seq; sequence = guide strand
Conditions: shRNA
Further: reference of the scale not given here.

Row | Sequence | sensor-assay potency score (higher = more potent)
1 | TAGCTCCTTAAAGAGCTCCAGT | -1.06
2 | TTCTGTTCCTCTTCTAGCCGGA | 0.394
3 | TTGATTGTTGAACTCTTACCAA | -0.2
4 | TGATTGTTGAACTCTTACCAAC | -1.62
5 | TTTCGAGCATCTACTATCTGGA | -0.305
6 | TTGTGTGCAACCAGGAGTCAGT | -0.781
7 | TTGCTTTGTCTATCATCTCTGT | -0.0591
8 | TTGTGTATCTGCCTCTTCTGTG | -0.396
9 | TGTGTCTCGTGAACCATCCCTT | 0.477
10 | TAATATTAAGTTTTTCAGCTAC | -0.362
11 | TTGTTGAACTCTTACCAACATT | -1.39
12 | TTGAACTCTTACCAACATTAGG | -1.3

Molecular target: LTA4H
Test: as above
Conditions: shRNA

Row | Sequence | sensor-assay potency score (higher = more potent)
13 | TTGTCCATTGATCACTACTTTT | -1.71
14 | TATATCTGTCAGATCAACCACA | 0.143
15 | TTCATGTGCAATGACATTGGAG | -0.277
16 | TTTGTATCCAAAACCAGGCTGC | 0.416
17 | TTGATGAGAAGAGAGATCCTTC | 0.703
18 | TAAACTTCATTCTTCCTTGTTC | 0.185
19 | TTTGACTTCTTGTCCATTGATC | -0.618
20 | TTTCACAGAAGGAGTGTCCTGA | 0.561
21 | TTGGAGAGTGACTTGTCGCCTG | 0.145
22 | TTTTTCTATTGTAAGGTCCTTT | 0.0919

Source: the OligoGym collection
